Laboratory results taken from PubChem BioAssay (NCATS).
“And” between values parts separate entries of the source, which are not always exact repeats. Identical values can stand only once. Records with an inconclusive call do not appear. The source made the active and inactive calls. The call rests on the fitted dose curve; in most records, active means well fitted curve in the direction sought with a large enough effect; inconclusive means small, poorly fitted or top-dose-only effect, or another doubt; inactive means no such curve, though single readings can be large; an effect the other way counts as inactive or inconclusive. Numbered stars: 1 amine (or outer) side, 2 acyl side, 3 side chain; on linkers, the order of the positions; unused ones are H or OH. Bridge positions count the residues as written; N and C are the ends. Square brackets hold non-standard residues; d marks the D form. Peptide text beside a SMILES is read from it. * marks the point of attachment. pTerphenylCO(4''-OnC5H11) = CCCCCOc1ccc(-c2ccc(-c3ccc(C(=O)*)cc3)cc2)cc1; Orn(4R-OH,5R-OH) = O=C([C@H](C[C@@H](O)[C@@H](O)N[*:3])N[*:1])[*:2]; hTyr(3S-OH,4S-OH) = N[C@H](C(=O)O)[C@H](O)[C@@H](O)c1ccc(O)cc1; Pro(3S-OH,4S-Me) = C[C@H]1CN[C@H](C(=O)O)[C@H]1O; Hyp = O=C(O)[C@@H]1C[C@@H](O)CN1

Key:
[1] = molecular target: Cellular tumor antigen p53 (Homo sapiens) (UniProt P04637); assay: Primary qHTS for small molecule compounds that upregulate eGFP-tagged delta133p53alpha (in N-terminal) cells. (AID 2060322); conditions: NCI-H358 eGFP-delta133p53alpha fluorescence, 24 h; activation: stronger effect = higher value; further: nearly all actives have a fitted effect of over 75% in size; further: potency means the concentration at half of the fitted maximal effect;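 on activation: cells pre-induced with doxycycline then dosed without doxycycline; series mostly up to about 56 µM; 0% = DMSO vehicle and 100% = reference activator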
Sequence of Cellular tumor antigen p53 (Homo sapiens) (P04637 whole entry, looked up): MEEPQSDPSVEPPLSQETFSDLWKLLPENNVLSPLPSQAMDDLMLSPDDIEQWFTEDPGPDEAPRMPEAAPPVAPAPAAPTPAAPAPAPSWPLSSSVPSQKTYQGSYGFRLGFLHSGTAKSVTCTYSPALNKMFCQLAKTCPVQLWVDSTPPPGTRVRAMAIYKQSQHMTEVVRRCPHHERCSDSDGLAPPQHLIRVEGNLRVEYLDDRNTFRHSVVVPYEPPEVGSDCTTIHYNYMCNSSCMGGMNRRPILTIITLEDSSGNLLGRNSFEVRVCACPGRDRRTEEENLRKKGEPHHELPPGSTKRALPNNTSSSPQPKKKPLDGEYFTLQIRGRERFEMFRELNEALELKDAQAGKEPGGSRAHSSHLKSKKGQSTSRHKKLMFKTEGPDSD
In short: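 NCI-H358 cells pre-induced 24 h with 10 ng/ml doxycycline for eGFP-delta133p53alpha, plated dox-free and exposed 24 h at 37C to titrated compounds. Fixed, Hoechst-stained; gated GFP peak intensity by laser scanning cytometry, normalized to DMSO (0%) and 57.5 uM 5-azacytidine (100%).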

[2] = molecular target: Aldehyde dehydrogenase, mitochondrial (Homo sapiens) (UniProt P05091); assay: qHTS for Inhibitors of the Aldehyde Dehydrogenase Family (ALDH2) Primary screen (AID 2061308);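 further: plate controls were vehicle for no effect and reference inhibitor for full effect; nearly all actives have a fitted effect of over 55% in size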
[3] = molecular target: Retinaldehyde dehydrogenase 3 (Homo sapiens) (UniProt P47895); assay: qHTS for Inhibitors of the Aldehyde Dehydrogenase Family (ALDH1A3) Validation screen (AID 2061312); further: nearly all actives have a fitted effect of over 45% in size; further: potency means the concentration at half of the fitted maximal effect
[4] = molecular target: Retinaldehyde dehydrogenase 3 (Homo sapiens) (UniProt P47895); assay: qHTS for Inhibitors of the Aldehyde Dehydrogenase Family (ALDH1A3) Primary screen (AID 2061315);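 further: plate controls were DMSO vehicle for no effect and reference inhibitor for full effect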

COc1cc2c(Nc3cc(F)c(Cl)c(Cl)c3)ncnc2cc1OCC1CCCN(C)CCC1
active: Potency [1] 23.9 µM
inactive: Potency [2] | Potency [3] | Potency [4]

CNC(=O)c1ccc2cc([C@@]3(O)CCn4cncc43)ccc2c1
inactive: activation [1] -9.55% | Potency [2] | Potency [3] | Potency [4]

O=C(Nc1cc(-c2ccccc2)nn1-c1ccccc1)c1ccc([N+](=O)[O-])cc1
inactive: activation [1] -11% | Potency [2] | Potency [3] | Potency [4]

CC(C)(CO)c1cc2cc(NC(=O)C3(c4ccc5c(c4)OC(F)(F)O5)CC3)c(F)cc2n1CC(O)CO (configuration not stated)
inactive: activation [1] 17.7% | Potency [2] | Potency [3] | Potency [4]

CCC(C)n1cc(C)c2c(C(=O)NCc3c(C)cc(C)[nH]c3=O)cc(-c3ccc(N4CCNCC4)nc3)cc21 (configuration not stated)
inactive: activation [1] -3.34% | Potency [2] | Potency [3] | Potency [4]

CCCCS(=O)(=O)NC(Cc1ccc(OCCCCC2CCNCC2)cc1)C(=O)O (configuration not stated)
inactive: activation [1] 12.9% | Potency [2] | Potency [3] | Potency [4]

CCc1c(CC(N)=O)c2cc(OCCCP(=O)(O)O)ccc2n1Cc1ccccc1
inactive: activation [1] 2.86% | Potency [2] | Potency [3] | Potency [4]

O=C1NC(=O)C(c2cn3c4c(cccc24)CCC3)C1c1c[nH]c2ccccc12 (configuration not stated)
inactive: activation [1] 18.6% | Potency [2] | Potency [3] | Potency [4]

CC(C)S(=O)(=O)Nc1ccc(F)c(C(=O)c2c[nH]c3ncc(-c4cccnc4)cc23)c1F
inactive: activation [1] 28.6% | Potency [2] | Potency [3] | Potency [4]

CC(=O)SCC(=O)c1ccc(NS(=O)(=O)c2ccc(OCCCN(C)C)cc2)nc1
inactive: activation [1] 10% | Potency [2] | Potency [3] | Potency [4]

CN(CC(=O)N(Cc1ccc(C2CCCCC2)cc1)c1ccc(C(=O)O)cc1)S(=O)(=O)c1c(F)c(F)c(F)c(F)c1F
inactive: Potency [2] | Potency [3] | Potency [4]
active: Potency [1] 6.75 µM

O=C(COc1ccc(Cl)cc1)NC1CCC(NC(=O)COc2ccc(Cl)cc2)CC1 (configuration not stated)
inactive: activation [1] -5.25% | Potency [2] | Potency [3] | Potency [4]

Cc1ccc2nc(N)[nH]c(=O)c2c1Sc1ccncc1
active: Potency [3] 7.94 µM
inactive: activation [1] -10% and -17.7% | Potency [2] | Potency [4]

O=[N+]([O-])c1cc(Cl)ccc1S(=O)(=O)N1CCN(Cc2ccccc2)CC1
inactive: activation [1] 0.955% | Potency [2] | Potency [3] | Potency [4]

Nc1ncnc2c1ncn2[C@H]1CCCO1
inactive: activation [1] -5.73% | Potency [2] | Potency [3] | Potency [4]

CCCC(C(=O)O)c1c(C)nc2ccc(Cl)cc2c1-c1ccccc1 (configuration not stated)
inactive: activation [1] -1.91% | Potency [2] | Potency [3] | Potency [4]

CCCc1ccc(OCC(=O)N(Cc2nc(-c3cccnc3)no2)C(C)C)cc1
inactive: activation [1] -11.5% | Potency [2] | Potency [3] | Potency [4]

CNC(C)C(=O)NC(C(=O)N1CCCC1c1nc(C(=O)c2ccc(F)cc2)cs1)C1CCCCC1 (configuration not stated)
inactive: activation [1] 17.2% | Potency [2] | Potency [3] | Potency [4]

COCc1c(Cl)ccc2c1CC[C@H]2c1ncc[nH]1
inactive: activation [1] 11% | Potency [2] | Potency [3] | Potency [4]

FC(F)(F)Oc1ccc(-c2ccc3nnc(C(F)(F)F)n3c2)cc1
inactive: activation [1] -3.34% | Potency [2] | Potency [3] | Potency [4]

COc1ccc(NC(=O)c2ccc(C(=N)N(C)C)cc2)c(C(=O)Nc2ccc(Cl)cn2)c1
inactive: activation [1] -8.59% | Potency [2] | Potency [3] | Potency [4]

CC[C@H]1CN(c2nc(N)c(C(N)=O)nc2Cl)CCN1C1CCN(Cc2ccc(Cl)cc2)CC1
inactive: activation [1] 3.34% | Potency [2] | Potency [3] | Potency [4]

CNCCCC1(c2ccccc2)OC(C)(C)c2ccccc21 (configuration not stated)
inactive: activation [1] -11.9% | Potency [2] | Potency [3] | Potency [4]

Cc1cccc2c1NC(=O)C2(c1ccc(O)cc1)c1ccc(O)cc1
active: Potency [1] 0.213 µM
inactive: Potency [2] | Potency [3] | Potency [4]

O=C(Nc1ccccc1Br)NC1CCN(c2ccc(C(F)(F)F)cn2)C1 (configuration not stated)
inactive: activation [1] 0.477% | Potency [2] | Potency [3] | Potency [4]

CC1(C)CCC(C)(C)c2cc(C3(c4ccc(C(=O)O)cc4)OCCO3)ccc21
inactive: activation [1] 2.39% | Potency [2] | Potency [3] | Potency [4]

CN[C@@H]1[C@@H](O)[C@@H](O[C@@H]2[C@@H](O)[C@H](O[C@H]3O[C@H](CN)[C@@H](O)[C@H](O)[C@H]3O)[C@@H](N)C[C@H]2NC(=O)[C@@H](O)CN)OC[C@]1(C)O
inactive: activation [1] -2.86% | Potency [2] | Potency [3] | Potency [4]

O=C(O)Cn1nnc(-c2ccc(CN(CCCCOc3ccc(CN4CCCC4)cc3)CCc3ccccc3)cc2)n1
inactive: activation [1] 7.16% | Potency [2] | Potency [3] | Potency [4]

CCOC(=O)c1sc(NC(=O)[C@H](C(C)C)n2c(=O)[nH]c3ccccc3c2=O)nc1C
inactive: activation [1] 14.3% | Potency [2] | Potency [3] | Potency [4]

CN(C)CCC[C@]1(c2ccc(F)cc2)OCc2cc(C#N)ccc21
inactive: activation [1] 0.477% | Potency [2] | Potency [3] | Potency [4]

O=c1cc(N2CCOCC2)nc2c3ccccc3ccn12
inactive: activation [1] 6.21% | Potency [2] | Potency [3] | Potency [4]

Cc1c(C(=O)Nc2ccc(N3CC(C)OC(C)C3)nc2)cccc1-c1ccc(OC(F)(F)F)cc1 (configuration not stated)
inactive: activation [1] 20% | Potency [2] | Potency [3] | Potency [4]

Cc1cc(C)c(S(=O)(=O)n2cc(C)cc2C)c(C)c1
inactive: activation [1] 5.73% | Potency [2] | Potency [3] | Potency [4]

CC[C@H]1OC(=O)[C@H](C)[C@@H](O[C@H]2C[C@@](C)(OC)[C@@H](O)[C@H](C)O2)[C@H](C)[C@@H](O[C@@H]2O[C@H](C)C[C@H](N(C)C)[C@H]2O)[C@@](C)(O)C[C@@H](C)[C@@H]2N[C@@H](COCCOC)OC([C@H]2C)[C@]1(C)O
inactive: activation [1] 7.16% | Potency [2] | Potency [3] | Potency [4]

O=C(O)c1ccccc1NC(=O)N1CCC(c2ccccc2C(F)(F)F)CC1
inactive: activation [1] -3.34% | Potency [2] | Potency [3] | Potency [4]

CC(C)(O)c1ccccc1CC[C@@H](SCC1(CC(=O)O)CC1)c1cccc(/C=C/c2ccc3ccc(Cl)cc3n2)c1
inactive: activation [1] -15.3% and -1.91% | Potency [2] | Potency [3] | Potency [4]

CCN1C[C@H](C)n2c(c(O)c3c(=O)n(Cc4ccc(F)c(Cl)c4)nc(C(=O)NC)c32)C1=O
inactive: activation [1] -11.2% and 13.4% and -6.68% | Potency [2] | Potency [3] | Potency [4]

CC(NC(=O)CCc1nc2ccccc2c(=O)[nH]1)c1ccccc1 (configuration not stated)
inactive: activation [1] -1.43% | Potency [2] | Potency [3] | Potency [4]

COc1ccc(C(=O)Nc2c(Cl)cncc2Cl)cc1OC1CCCC1
inactive: activation [1] 0% | Potency [2] | Potency [3] | Potency [4]

CN(C)c1nc(Cc2ccc(NC(=O)c3ccc4ccccc4c3)cc2)nc(Cl)c1CC(=O)O
inactive: activation [1] -3.03% and -7.64% | Potency [2] | Potency [3] | Potency [4]

CC(=O)O[C@]1(C(C)=O)CC[C@H]2[C@@H]3C[C@H](C)C4=CC(=O)C=C[C@]4(C)[C@@]3(F)[C@@H](O)C[C@@]21C
inactive: activation [1] 1.91% | Potency [2] | Potency [3] | Potency [4]

COc1ccc(N2CCN(C(=O)c3cc4c(s3)-c3ccccc3S(=O)(=O)C4)CC2)cc1
inactive: activation [1] -13.8% | Potency [2] | Potency [3] | Potency [4]

Cc1cc(-c2nc(-c3ccc(OC(F)(F)F)cc3)no2)nn1Cc1ccnc(N2CCN(C3CC3)CC2)c1
inactive: activation [1] -0.955% | Potency [2] | Potency [3] | Potency [4]

COc1ccc(-c2cnc3ccc(NCc4ccc(S(N)(=O)=O)cc4)nn23)cc1OC
inactive: activation [1] 5.73% | Potency [2] | Potency [3] | Potency [4]

CCCCCOc1ccc(-c2ccc(-c3ccc(C(=O)N[C@H]4C[C@@H](O)[C@@H](O)NC(=O)[C@@H]5[C@@H](O)[C@@H](C)CN5C(=O)[C@H]([C@@H](C)O)NC(=O)[C@H]([C@H](O)[C@@H](O)c5ccc(O)cc5)NC(=O)[C@@H]5C[C@@H](O)CN5C(=O)[C@H]([C@@H](C)O)NC4=O)cc3)cc2)cc1 ({pTerphenylCO(4''-OnC5H11)}-[Orn(4R-OH,5R-OH)]T[Hyp][hTyr(3S-OH,4S-OH)]T[Pro(3S-OH,4S-Me)]; lactam 1-C)
inactive: activation [1] 22.9% | Potency [2] | Potency [3] | Potency [4]

FC(F)(F)c1ccccc1-c1cc(C(F)(F)F)c2nc(C3=NOC4(CCCCC4)C3)[nH]c2c1
inactive: activation [1] 15.3% | Potency [2] | Potency [3] | Potency [4]

CC(C)(F)C[C@@H](N[C@@H](c1ccc(-c2ccc(S(C)(=O)=O)cc2)cc1)C(F)(F)F)C(=O)NC1(C#N)CC1
inactive: activation [1] -8.11% | Potency [2] | Potency [3] | Potency [4]

CCOC(=O)c1ccc(NC2CCCCC2)c(N)c1
inactive: activation [1] -6.21% | Potency [2] | Potency [3] | Potency [4]

O=C(N[C@H](Cc1cscn1)C(=O)N[C@@H](CC1CCCCC1)[C@@H](O)[C@@H](O)C1CC1)c1nc2ccccc2[nH]1
inactive: activation [1] 5.25% | Potency [2] | Potency [3] | Potency [4]

O=C(Nc1ccc(N2CCC(C(=O)N3CCOCC3)CC2)cc1)c1cnc(Oc2ccccc2)nc1
inactive: activation [1] -2.39% | Potency [2] | Potency [3] | Potency [4]

Cc1cc(C)nc(NS(=O)(=O)c2ccc(NC(=S)NC(=O)COc3ccc(Br)cc3Cl)cc2)n1
inactive: activation [1] -6.21% | Potency [2] | Potency [3] | Potency [4]

Nc1nc2c(ncn2[C@@H]2O[C@H](CO)[C@@H](O)[C@H]2O)c(=O)[nH]1
inactive: activation [1] -1.43% | Potency [2] | Potency [3] | Potency [4]

COc1cccc(-c2cc(NCc3ccc4c(c3)OCO4)nc(N)n2)c1
inactive: activation [1] -3.82% | Potency [2] | Potency [3] | Potency [4]
